# Reference: PubChem BioAssay
# Activity calls are given as the source filed them. Unless noted, no rule for the calls is given here.
# Key:
# [1] = test system: Wnt5a (protein binding on small-molecule microarray); test: small molecules binding Wnt5a protein – biophysical, small-molecule microarray, 635/667 nm fluorescence, primary screen (AID 1142); conditions: 635 nm fluorescence, higher = more signal;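 also: fluorescence read at 667 nm with signal to noise per printed feature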
# [2] = ATP-based viability of Huh7 replicon cells – cell-based, CellTiter-Glo luminescence, basal, 48 h, cytotoxicity control for HCV replication inhibitor project, primary screen (AID 1143); conditions: higher = more signal, called active from +8 up or from −8 down;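 also: Huh7 hepatoma cells carrying a hepatitis C replication reporter with no stimulus; test concentration not given here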
# [3] = Pseudomonas biofilm growth suppression – PAO1 strain, BacTiter-Glo luminescence, LB-PBS, primary screen (AID 1144); conditions: P. aeruginosa PAO1 biofilm, 12 h, higher = more signal
# [4] = basal CRE-LacZ reporter activity in PC12 – cell-based, unstimulated, primary screen (AID 1145); conditions: no forskolin, luminescence, 4.5 h, higher = more signal, called active from +8 up or from −8 down
# [5] = forskolin-driven CRE-LacZ activity in PC12 – cell-based, CRE-LacZ reporter, forskolin-stimulated, primary screen (AID 1146); conditions: luminescence, 4.5 h, higher = more signal, called active from +8 up or from −8 down;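 also: PC12 cells with 6xCRE LacZ reporter stimulated by forskolin 10 µM; beta-galactosidase reporter signal reflecting CREB driven transcription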
# [6] = molecular target: Streptavidin (Streptomyces avidinii) (UniProt P22629); test: compounds binding control protein streptavidin – biophysical, small-molecule microarray, 635/667 nm fluorescence, artefact control for SMM compound annotation, primary screen (AID 1147); conditions: higher = more signal;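 also: signal reflects streptavidin binding to arrayed compounds as a control protein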
# [7] = probe aInhba binding on compound microarray – biochemical, small-molecule microarray, 635/667 nm fluorescence, primary screen (AID 1148); conditions: higher = more signal;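 also: score merges 667nm spot fluorescence with signal-to-noise for antibody binding to printed compounds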
# Torsin-1A (Homo sapiens) [8] = molecular target: Torsin-1A (Homo sapiens) (UniProt O14656); test: TOR1A wild-type binding on microarray – cell lysate, small-molecule microarray, lysate, 635/667 nm, primary screen (AID 1149); conditions: COS7 hTOR1A-WT lysate, 635 nm fluorescence, higher = more signal
# Torsin-1A (Homo sapiens) [9] = molecular target: Torsin-1A (Homo sapiens) (UniProt O14656); test: torsin A mutant lysate binding on microarrays – cell lysate, small-molecule microarray, COS7 lysate, 635/667 nm fluorescence, primary screen (AID 1150); conditions: COS7 hTOR1A mutant lysate, 635 nm fluorescence, higher = more signal;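 also: score pools 667 nm emission and signal to noise measuring lysate protein binding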
# [10] = test system: Sonic hedgehog protein (Shh); test: Sonic hedgehog microarray binding compounds – biochemical, small-molecule microarray, 635/667 nm fluorescence, primary screen (AID 1151); conditions: 635 nm fluorescence, higher = more signal;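 also: Shh protein binding to compounds spotted on small-molecule microarray slides; score combines spot fluorescence intensity with signal-to-noise across triplicate slides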
# Torsin-1A (Homo sapiens), sequence (O14656 whole entry, looked up): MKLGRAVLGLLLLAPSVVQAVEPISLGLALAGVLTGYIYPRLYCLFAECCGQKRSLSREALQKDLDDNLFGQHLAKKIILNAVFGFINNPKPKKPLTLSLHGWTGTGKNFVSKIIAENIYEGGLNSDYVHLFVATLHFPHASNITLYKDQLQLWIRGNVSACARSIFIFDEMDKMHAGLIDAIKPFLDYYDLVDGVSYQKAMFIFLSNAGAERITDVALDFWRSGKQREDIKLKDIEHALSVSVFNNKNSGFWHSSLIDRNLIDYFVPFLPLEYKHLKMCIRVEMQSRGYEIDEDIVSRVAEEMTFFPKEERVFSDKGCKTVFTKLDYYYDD
# Streptavidin (Streptomyces avidinii), sequence (P22629 whole entry, looked up): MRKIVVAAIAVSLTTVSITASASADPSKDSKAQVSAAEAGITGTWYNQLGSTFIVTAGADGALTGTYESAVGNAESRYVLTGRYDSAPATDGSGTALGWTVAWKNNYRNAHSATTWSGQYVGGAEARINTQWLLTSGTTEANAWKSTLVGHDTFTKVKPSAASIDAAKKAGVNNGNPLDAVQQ
SMILES,composite z-score [1],z-score [2],z-score [3],z-score [4],z-score [5],composite z-score [6],composite z-score [7],composite z-score (Torsin-1A (Homo sapiens) [8]),composite z-score (Torsin-1A (Homo sapiens) [9]),composite z-score [10]
COc1ccc(C#Cc2ccc3c(c2)[C@]2(C(=O)N3)[C@H](C(=O)Nc3nc4ccccc4s3)[C@H]3C(=O)O[C@H](c4ccccc4)[C@H](c4ccccc4)N3[C@@H]2c2ccc(O)cc2)cc1,0.823,-1.3 (inactive),-0.782 (inactive),0.0653 (inactive),-0.0135 (inactive),2.25,1.43,1.41,0.903,2.02
C=C(COC)/C(=C/C[C@@H](OC(=O)c1ccncc1)c1ccc(CO)o1)c1cc(C(=O)OC)ccc1OC,1.08,-0.158 (inactive),-0.985 (inactive),0.904 (inactive),1.31 (inactive),0.207,-0.0645,1.1,0.756,2.17
C=C(C)[C@@H]1CC=C(C(O)C2C=CC3C(=O)N(c4ccccc4)C(=O)C3N2Nc2ccccc2)CC1 (stereo not given in full),0.371,0.0984 (inactive),-1.65 (inactive),0.0569 (inactive),-0.0811 (inactive),2.43,0.906,0.476,0.579,0.456
C=CCOC(=O)[C@H]1[C@@H]2C(=O)O[C@@H](c3ccccc3)[C@@H](c3ccccc3)N2[C@@H](c2ccc(OCCOC(=O)[C@H]3C[C@H]4C(=O)N[C@@H](CCCCNC(C)=O)C(=O)N4[C@H]3c3cccc(OCCO)c3)cc2)[C@]12C(=O)Nc1ccccc12,0.791,-1.1 (inactive),-0.292 (inactive),-1.08 (inactive),-0.908 (inactive),-0.365,-0.21,0.983,0.934,2.07
COc1cc2c(cc1OC)CN(C(=O)[C@H]1[C@@H]3C(=O)O[C@@H](c4ccccc4)[C@@H](c4ccccc4)N3[C@@H](c3ccc(O)cc3)[C@]13C(=O)Nc1ccc(C#CCCO)cc13)CC2,-0.0279,-1.04 (inactive),-0.827 (inactive),0.0653 (inactive),-0.163 (inactive),0.491,-0.0405,0.0143,0.618,0.0545
COc1cccc(-c2cccc(=O)o2)c1,0.595,0.064 (inactive),0.77 (inactive),-0.228 (inactive),-0.977 (inactive),0.438,0.177,0.0114,0.698,-0.207
NC(=O)[C@@H]1[C@H]2C(=O)O[C@H](c3ccccc3)[C@H](c3ccccc3)N2[C@H](c2ccc(O)cc2)[C@@]12C(=O)Nc1ccccc12,-0.766,-4.14 (inactive),-0.609 (inactive),-0.491 (inactive),0.276 (inactive),-0.99,-0.152,-2.99,-2.06,0.154
CN(C)C(=O)[C@@]1(CCS(=O)(=O)c2ccccc2)COC(c2ccc(OCCCO)cc2)=N1,0.623,-3.66 (inactive),-0.26 (inactive),-0.562 (inactive),-0.793 (inactive),0.0248,0.0589,1.24,2.51,-0.977
O=C(NC1CC1)[C@@H]1c2ccccc2C(=O)N(Cc2ccccc2Cl)[C@H]1c1ccc(CO)cc1,0.201,-2.67 (inactive),-0.764 (inactive),-0.0888 (inactive),-1.69 (inactive),0.384,0.225,0.725,0.941,0.957
O=C1O[C@@H](c2ccccc2)[C@@H](c2ccccc2)N2[C@@H](c3ccccc3OCCO)[C@]3(C(=O)Nc4ccccc43)[C@@H](C(=O)Nc3nc4ccccc4s3)[C@H]12,0.371,-5.91 (inactive),-0.311 (inactive),0.568 (inactive),3.07 (inactive),1.9,0.286,0.469,0.972,2.03
Cc1ccc(S[C@]2(C(=O)O)CC(=O)N(C(C)C)[C@@H]2c2ccc(CO)cc2I)cc1,-0.0822,-2.86 (inactive),-0.29 (inactive),0.324 (inactive),0.289 (inactive),0.513,0.516,0.523,0.202,-0.189
CN(C)CCCCCCNC(=O)[C@@H]1C[C@@H]2C(=O)N[C@@H](Cc3ccccc3)C(=O)N2[C@@H]1c1ccc(O)cc1,0.484,-0.764 (inactive),-0.0157 (inactive),-0.528 (inactive),-0.167 (inactive),0.405,-0.025,0.641,1.37,2.19
[N-]=[N+]=NCc1ccccc1C[C@]1(C(=O)N2CCCCC2)N=C(c2ccc(OCCCO)cc2)O[C@H]1c1ccccc1N=[N+]=[N-],0.0151,-5.01 (inactive),-0.799 (inactive),-0.333 (inactive),-1.69 (inactive),1.46,0.127,0.333,1.03,-0.27
